From PubChem BioAssay
Active and inactive are the calls of the source. Unless noted, no rule for the calls is given here.

How the values were obtained:
[1] = compound effects on lung adenocarcinoma cell viability – A549, calcein-AM fluorescence, 48 h, basal, profiling panel (AID 1162); details: higher = more signal; also: test concentration not given here
[2] = compound effects on differentiated 3T3-L1 adipocyte viability – cell-based, 3T3-L1 adipocytes, calcein-AM fluorescence, 48 h, basal, profiling panel (AID 1163); details: 3T3-L1 adipocytes viability, higher = more signal; also: test concentration not given here
[3] = compound effects on hepatocellular carcinoma cell viability – HepG2, calcein-AM fluorescence, 48 h, basal, profiling panel (AID 1164); details: higher = more signal; also: test concentration not given here
[4] = compound effects on multiple myeloma cell viability – MM1S, calcein-AM fluorescence, 48 h, basal, profiling panel (AID 1165); details: higher = more signal;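 also: viability of MM1S multiple myeloma cells under basal unstimulated conditions; test concentration not given here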
[5] = calcein-AM signal in unstimulated myeloma cells – cell-based, calcein-AM fluorescence, 48 h, PK04 Diversity Set, profiling panel (AID 1166); details: RPMI8226 myeloma viability, higher = more signal;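 also: cells grown under basal conditions without added stimulus; test concentration not given here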
[6] = JC-1 mitochondrial signal, unstimulated HepG2 cells – cell-based, JC-1 fluorescence, 24 h, 100 nL compound, profiling panel (AID 1167); details: HepG2 mitochondrial potential, higher = more signal; also: test concentration not given here
[7] = JC-1 mitochondrial signal, unstimulated adipocytes – cell-based, JC-1 fluorescence, 3T3-L1 adipocytes, 24 h, 100 nL compound, profiling panel (AID 1168); details: JC-1 mitochondrial fluorescence, higher = more signal, called active from +8 up or from −8 down; also: test concentration not given here
[8] = JC-1 mitochondrial signal, unstimulated myeloma cells – cell-based, JC-1 fluorescence, RPMI8226, 24 h, 100 nL compound, profiling panel (AID 1169); details: JC-1 mitochondrial potential fluorescence, higher = more signal; also: test concentration not given here
[9] = JC-1 mitochondrial signal, unstimulated MM1S myeloma – cell-based, JC-1 fluorescence, 24 h, 100 nL compound, profiling panel (AID 1170); details: MM1S mitochondrial potential, higher = more signal; also: test concentration not given here
[10] = resazurin metabolic signal in A549 cells – cell-based, resazurin fluorescence, 24 h, PK04 Diversity Set, profiling panel (AID 1171); details: A549 viability, higher = more signal, called active from +8 up or from −8 down; also: test concentration not given here
[11] = resazurin metabolic signal in HepG2 cells – cell-based, resazurin fluorescence, 24 h, PK04 Diversity Set, profiling panel (AID 1172); details: HepG2 viability, higher = more signal; also: test concentration not given here
[12] = budding yeast growth changes without added modifier – OD600, strain BY4716, 24 h, basal condition, primary screen (AID 1173); details: S. cerevisiae BY4716 growth, OD600, 24 h; higher = more signal, called active from +8 up or from −8 down
[13] = viability profiling in MM1S myeloma cells – cell-based, resazurin fluorescence, basal, 24 h, PK04 Diversity Set, profiling panel (AID 1174); details: higher = more signal, called active from +8 up or from −8 down; also: test concentration not given here
[14] = target: Dihydroorotate dehydrogenase (quinone), mitochondrial (Plasmodium falciparum (isolate 3D7)) (UniProt Q08210); experiment: inhibition of P. falciparum DHODH – biochemical, C-terminal His tag, absorbance 600 nm, primary screen (AID 1175); details: PfDHODH enzyme, DCIP absorbance 600 nm; higher = more signal, called active from +8 up or from −8 down;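 also: recombinant parasite enzyme with a five histidine tag at its C terminus; test concentration not given here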
Dihydroorotate dehydrogenase (quinone), mitochondrial (Plasmodium falciparum (isolate 3D7)), sequence (Q08210 whole entry, looked up): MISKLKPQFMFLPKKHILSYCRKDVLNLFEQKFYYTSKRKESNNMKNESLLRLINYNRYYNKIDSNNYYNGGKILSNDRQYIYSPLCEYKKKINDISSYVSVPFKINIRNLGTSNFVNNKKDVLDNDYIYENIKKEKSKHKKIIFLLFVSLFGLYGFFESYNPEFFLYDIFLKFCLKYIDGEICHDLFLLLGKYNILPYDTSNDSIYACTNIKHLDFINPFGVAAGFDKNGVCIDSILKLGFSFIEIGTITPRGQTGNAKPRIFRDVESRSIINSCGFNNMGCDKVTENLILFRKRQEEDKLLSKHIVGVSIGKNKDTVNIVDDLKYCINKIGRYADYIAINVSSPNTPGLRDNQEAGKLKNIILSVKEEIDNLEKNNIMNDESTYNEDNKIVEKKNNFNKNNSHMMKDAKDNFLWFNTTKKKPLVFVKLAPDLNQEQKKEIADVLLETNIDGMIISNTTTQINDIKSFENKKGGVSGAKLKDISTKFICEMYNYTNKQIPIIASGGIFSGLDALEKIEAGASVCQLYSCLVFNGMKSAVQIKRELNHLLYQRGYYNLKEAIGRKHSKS

[15] = inhibition of PAO1 biofilm formation – strain PAO1, LB-PBS medium, absorbance 600 nm, primary screen (AID 1176); also: test concentration not given here; details: P. aeruginosa PAO1 growth/biofilm, A600, 12 h; higher = more signal
[16] = growth modulation of vineyard yeast isolate – strain RM11-1a, OD600, basal, 24 h, primary screen (AID 1177);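 also: cultures grown under basal conditions with no added stressor; test concentration not given here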; details: S. cerevisiae RM11-1a growth, OD600, 24 h; higher = more signal, called active from +8 up or from −8 down
[17] = growth of efflux-deficient E. coli DRC39 – strain DRC39, OD650, 24 h, E. coli filamentation inducers, primary screen (AID 1178);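 also: growth measured as culture turbidity by optical density at 650 nm; test concentration not given here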; details: E. coli DRC39 acrAB, higher = more signal, called active from +8 up or from −8 down
[18] = growth of efflux-deficient E. coli DRC39 – strain DRC39, OD650, 48 h, E. coli filamentation inducers, primary screen (AID 1179);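 also: screen aims at cell division blockers that make cells filament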; details: E. coli DRC39 delta-acrAB growth, higher = more signal, called active from +8 up or from −8 down
[19] = viability profiling in RPMI8226 myeloma cells – cell-based, resazurin fluorescence, basal, 24 h, PK04 Diversity Set, profiling panel (AID 1180); details: higher = more signal;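 also: RPMI8826 multiple myeloma cell line at 5000 cells per well; test concentration not given here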
[20] = target: E3 ubiquitin-protein ligase XIAP (Homo sapiens) (UniProt P98170); experiment: small molecules binding XIAP protein – biophysical, small-molecule microarray, fluorescence 635 nm, primary screen (AID 1181); details: higher = more signal;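 also: score merges 667 nm emission and signal to noise over triplicate slides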
E3 ubiquitin-protein ligase XIAP (Homo sapiens), sequence (P98170 whole entry, looked up): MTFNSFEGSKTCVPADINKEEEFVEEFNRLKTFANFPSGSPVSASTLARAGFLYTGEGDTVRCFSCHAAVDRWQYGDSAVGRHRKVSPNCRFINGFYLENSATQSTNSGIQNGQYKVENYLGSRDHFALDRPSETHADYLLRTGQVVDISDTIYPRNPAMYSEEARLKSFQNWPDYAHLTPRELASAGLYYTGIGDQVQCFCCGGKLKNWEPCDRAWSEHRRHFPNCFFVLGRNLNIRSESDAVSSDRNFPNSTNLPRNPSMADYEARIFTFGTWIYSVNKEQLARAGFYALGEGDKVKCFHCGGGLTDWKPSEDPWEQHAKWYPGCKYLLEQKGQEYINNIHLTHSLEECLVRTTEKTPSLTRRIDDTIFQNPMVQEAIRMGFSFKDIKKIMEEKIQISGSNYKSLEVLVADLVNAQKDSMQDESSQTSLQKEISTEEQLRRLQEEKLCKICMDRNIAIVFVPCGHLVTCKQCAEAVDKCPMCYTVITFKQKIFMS

Structure (SMILES)	z-score [1]	z-score [2]	z-score [3]	z-score [4]	z-score [5]	z-score [6]	z-score [7]	z-score [8]	z-score [9]	z-score [10]	z-score [11]	z-score [12]	z-score [13]	composite z-score [14]	z-score [15]	z-score [16]	z-score [17]	z-score [18]	z-score [19]	composite z-score [20]
O=C1C2C=CC(C(O)c3cccc4ccccc34)N(Nc3ccccc3)C2C(=O)N1c1ccccc1 (stereo not given)	0.112	-1.54	0.22	-0.624	-1.52	-1.09	-0.209 (inactive)	-0.408	-0.318	-0.854 (inactive)	0.451	-3.11 (inactive)	0.0605 (inactive)	0.651 (inactive)	1.6 (inactive)	-0.0805 (inactive)	-0.148 (inactive)	0.133 (inactive)	-0.0011	0.197
C[C@]12C(=O)N(CCCCCO)[C@@H]3C(=O)N(c4ccc(Cl)cc4)CC=CC31O[C@@H]1/C=C\CCCOC(=O)C12 (stereo not given in full)	-0.237	0.282	0.209	0.355	-0.376	-0.259	-0.175 (inactive)	0.109	-0.0571	-0.663 (inactive)	-0.626	-0.225 (inactive)	0.194 (inactive)	-0.841 (inactive)	-0.677 (inactive)	-0.605 (inactive)	-0.308 (inactive)	-0.175 (inactive)	-0.135	0.234
CC(C)C[C@@H]1NC(=O)[C@@H]2C[C@H](C(=O)NCc3ccc(F)cc3)[C@H](c3ccc(O)cc3)N2C1=O	0.0054	0.305	-1.03	-0.199	-0.214	1.07	0.0421 (inactive)	0.182	0.593	0.149 (inactive)	-1.5	0.0288 (inactive)	0.429 (inactive)	-1.36 (inactive)	0.891 (inactive)	-0.647 (inactive)	-0.52 (inactive)	-1.2 (inactive)	0.734	0.222
COc1ccccc1CN1C(=O)c2ccccc2[C@@H](C(=O)NCC(C)C)[C@@H]1c1ccc(CO)cc1	0.467	0.796	0.306	0.869	-2.01	0.962	-1.09 (inactive)	0.398	0.544	-0.624 (inactive)	-1.4	0.352 (inactive)	0.897 (inactive)	0.769 (inactive)	0.31 (inactive)	0.777 (inactive)	0.547 (inactive)	0.347 (inactive)	1.02	-0.104
[N-]=[N+]=Nc1ccccc1C[C@]1(C(=O)NCCN2CCOCC2)N=C(c2ccc(OCCCO)cc2)O[C@H]1c1ccccc1N=[N+]=[N-]	0.0861	0.784	-0.111	-2.41	-1.2	1.23	1.27 (inactive)	-1	-0.571	-2.47 (inactive)	-1.31	-4.84 (inactive)	-1.83 (inactive)	-0.695 (inactive)	-0.596 (inactive)	-0.505 (inactive)	-0.0345 (inactive)	1.31 (inactive)	-2.13	0.0402
CC(C)N1CC=CC23O[C@@H]4C=CCOC(=O)[C@@H]4[C@H]2C(=O)N(CCCCCCO)[C@@H]3C1=O (stereo not given in full)	0.0698	0.105	-0.684	1.17	0.255	-0.202	-0.109 (inactive)	0.0854	-0.249	0.64 (inactive)	0.821	0.562 (inactive)	-0.581 (inactive)	-1.07 (inactive)	0.165 (inactive)	-0.21 (inactive)	0.412 (inactive)	0.24 (inactive)	0.704	0.0342
Cc1ccc(F)cc1S(=O)(=O)N[C@@H]1CCN(C(=O)c2ccc(OC(C)C)cc2)C1	0.0926	-1.39	-0.471	0.0842	-0.705	-0.14	-0.0993 (inactive)	-0.276	-0.497	-0.216 (inactive)	0.157	-2.17 (inactive)	0.554 (inactive)	-0.431 (inactive)	-0.165 (inactive)	-0.455 (inactive)	1.16 (inactive)	0.427 (inactive)	0.339	0.0336
C=CCC(OC(C)=O)[C@@H]1[C@@H](N(Cc2ccc(-c3cccc(C(F)(F)F)c3)o2)C(=O)c2cccc3ccccc23)c2cc(OCCCO)ccc2N1C(=O)c1ccc(-c2ccccc2)cc1 (stereo not given in full)	0.558	0.865	-0.382	-1.04	-1.23	2.41	-2.44 (inactive)	0.00531	0.988	-0.93 (inactive)	-1.02	-0.0033 (inactive)	-1.1 (inactive)	0.821 (inactive)	-0.416 (inactive)	0.0679 (inactive)	0.147 (inactive)	-0.241 (inactive)	-0.851	-0.031
COc1ccc(CCNC(=O)[C@@H]2c3ccccc3C(=O)N(Cc3ccccc3)[C@H]2c2ccc(CO)cc2)cc1	2.96	1.29	2.44	-0.913	1.02	2.56	1.26 (inactive)	-0.192	-0.502	0.577 (inactive)	0.713	-0.996 (inactive)	-2.71 (inactive)	-0.489 (inactive)	0.801 (inactive)	-0.539 (inactive)	1.62 (inactive)	1.78 (inactive)	-0.648	-0.0272
CN(C)C(=O)[C@@]1(Cc2ccccc2N=[N+]=[N-])N=C(c2ccc(OCCCO)cc2)O[C@H]1c1ccccc1N=[N+]=[N-]	-0.0639	1.45	-1.38	-3.16	-4.47	1.45	0.918 (inactive)	-1.26	-1.03	-0.406 (inactive)	-0.663	0.582 (inactive)	-1.8 (inactive)	1.32 (inactive)	-0.73 (inactive)	2.9 (inactive)	0.732 (inactive)	-0.421 (inactive)	-2.2	1.98
COCCOC(=O)N1C(=O)[C@@]2(c3ccccc31)[C@H](c1ccc(OCCO)cc1)N1[C@H](c3ccccc3)[C@H](c3ccccc3)OC(=O)[C@H]1[C@@H]2C(=O)NC[C@H](O)c1ccccc1	-0.332	0.754	0.349	-0.991	-2.39	-0.32	0.988 (inactive)	0.199	-0.864	-1.16 (inactive)	0.37	1.96 (inactive)	-0.261 (inactive)	-1.93 (inactive)	2.32 (inactive)	2.94 (inactive)	0.271 (inactive)	0.193 (inactive)	-0.25	-0.148
O=C1C2C=CC(C(O)c3ccccn3)N(Nc3ccccc3)C2C(=O)N1c1ccccc1 (stereo not given)	0.312	-1.46	0.593	0.111	-0.0462	-0.568	-0.467 (inactive)	-0.234	-1.11	-0.752 (inactive)	0.458	-1.07 (inactive)	-0.702 (inactive)	1.06 (inactive)	0.35 (inactive)	0.565 (inactive)	-0.562 (inactive)	-0.225 (inactive)	0.16	0.109
CC(C)C[C@@H]1NC(=O)[C@@H]2C[C@H](C(=O)NCCCC[N+](C)(C)C)[C@H](c3cccc(OCCO)c3)N2C1=O	-0.316	-0.0337	-0.75	-1.3	-0.122	-1.16	-0.915 (inactive)	0.789	-0.132	-0.331 (inactive)	-3.45	1.45 (inactive)	-0.986 (inactive)	-29 (active)	1.3 (inactive)	0.958 (inactive)	-0.234 (inactive)	-0.667 (inactive)	-1.16	-0.127
C[N+](C)(C)CCCCCCNC(=O)[C@H]1C[C@H]2C(=O)N3CCC[C@H]3C(=O)N2[C@H]1c1cccc(OCCO)c1	-0.538	-1.25	-0.684	0.429	0.512	-1.68	-0.416 (inactive)	-0.173	-0.167	0.558 (inactive)	0.473	-0.187 (inactive)	-0.41 (inactive)	-0.788 (inactive)	-0.13 (inactive)	-0.637 (inactive)	0.12 (inactive)	-0.271 (inactive)	-0.767	0.135
COc1ccc(C(=O)Nc2ccc(CN3C(=O)[C@]4(O[C@H](CCn5cc([C@H](O)c6ccccc6)nn5)[C@@H]([Si](C)(C)c5ccc(OC)cc5)[C@@H]4C)c4ccccc43)cc2)cc1	-0.0731	-0.145	-4.03	-2.67	-3.84	1.48	0.374 (inactive)	-1.12	-2.36	-1.64 (inactive)	-1.34	-0.884 (inactive)	-3.17 (inactive)	-0.0934 (inactive)	1.55 (inactive)	1.63 (inactive)	0.938 (inactive)	0.63 (inactive)	-3.24	0.0623
N#Cc1ccc(NN2C(C(O)c3ccccc3)C=CC3C(=O)N(c4ccccc4)C(=O)C32)cc1 (stereo not given)	-1.14	-0.173	0.216	-0.861	-0.32	-0.782	-0.182 (inactive)	0.0989	0.976	-0.331 (inactive)	-0.822	-1.47 (inactive)	-0.0476 (inactive)	-0.804 (inactive)	0.158 (inactive)	-0.323 (inactive)	-0.371 (inactive)	0.0355 (inactive)	-1.15	-0.0062
CC[C@@H]1[C@@H]2C3C(=O)N(CC)C(=O)C3CC(=O)[C@@H]2[C@H](c2ccc(C)cc2)N1S(=O)(=O)c1ccc(C)cc1 (stereo not given in full)	0.63	0.552	0.769	-0.639	-1.6	0.601	0.0417 (inactive)	-0.227	-1.59	-0.195 (inactive)	-0.107	-1.67 (inactive)	-1.27 (inactive)	-0.415 (inactive)	0.409 (inactive)	-1.13 (inactive)	0.694 (inactive)	1.26 (inactive)	0.887	-0.0962
Cc1ccc(S[C@]2(C(=O)O)CC(=O)N(C3CCCCC3)[C@@H]2c2ccc(CO)cc2)cc1	-0.0959	-0.753	0.952	-0.634	0.761	0.318	0.144 (inactive)	-0.148	-0.776	-0.345 (inactive)	-0.628	-1.74 (inactive)	0.0977 (inactive)	0.234 (inactive)	0.512 (inactive)	-0.332 (inactive)	0.643 (inactive)	1.48 (inactive)	0.273	-0.0031
